Results reported in the supplement of paper PMC10338343.
± gives the standard deviation.

Tests used:
[1] = system: MILI (PIWIL2) piRISC loaded with L1MC piRNA (26 nt); assay: pre-steady-state target cleavage rate (min^-1); guide: L1MC piRNA 5'p-UAACUAAAUACUAUGCAAGCUGUAGG; higher = faster piRNA-guided slicing of the target; conditions: auxiliary factor: 500 nM mouse GTSF1;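 further: 1 nM active piRISC with 0.1 nM target library at 33 °C single turnover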
Summary of the method: (§1)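 A transcribed, DNA-blocked target RNA library […] was incubated at 33 °C for 0–8 or 0–960 min with 1 nM active affinity-purified piRISC carrying one synthetic guide, in HEPES–potassium acetate buffer with or without 500 nM GTSF1 partner protein. Uncleaved targets were then sequenced and normalised to depth and to weakly complementary targets. Data from three trials were pooled, with k3 capped at 0.0001 min^-1, and a burst-and-steady-state fit yielded the pre-steady-state cleavage rate.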

[2] = system: EfPiwi piRISC loaded with L1MC piRNA (26 nt); assay: pre-steady-state target cleavage rate (min^-1); auxiliary factor: 500 nM Ephydatia muelleri Gtsf1; guide: L1MC piRNA 5'p-UAACUAAAUACUAUGCAAGCUGUAGG; MIWI and MILI are mouse PIWI proteins and EfPiwi is from a freshwater sponge; tags in brackets are library labels; higher = faster piRNA-guided slicing of the target
Summary of the method: as §1

| Sequence | pre-steady-state target cleavage rate [1] | pre-steady-state target cleavage rate [2] |
| --- | --- | --- |
| UCCUGGAACACCUUGCAUAGUAUUAAGUUA | 0.189 ± 0.034 | 0.00303 ± 0.0027 |
| UCCUCCUACUGCUUGCAUAGUAUUUAGAUA | 0.085 ± 0.015 | 0.0056 ± 0.0026 |
| UCCUGGUACACCUUGCAUAGUAUUAAGUUA | 0.218 ± 0.066 | 0.00356 ± 0.0032 |
| UCCUGCUUCAGCUUCCAUAGUAUUUAGUUA | 0.0549 ± 0.018 | 0.00322 ± 0.0013 |
| UCCUGCAUCAGCUUGCAUAGUAUUUAGAAA | 0.127 ± 0.022 | 0.00393 ± 0.0017 |
| UCCUGGAACUGCUUGCAUAGUAUUUUGUUA | 0.101 ± 0.017 | 0.00426 ± 0.0026 |
| UCCUCCUACAGCUUGCAUAGUAUGUAGUUA | 0.041 ± 0.015 | 0.00354 ± 0.0013 |
| UCCUGGUAGUGCUUGCAUAGUAUUUAGAAA | 0.0343 ± 0.013 | 0.00197 ± 0.0017 |
| UCCUCCUACUGCUUGCAUAGUAUUUACAAA | 0.0424 ± 0.011 | 0.0028 ± 0.0021 |
| UCCUGCUACAGCUUGCAUAGUAUUUAGAAA | 0.157 ± 0.032 | 0.00439 ± 0.0012 |
| UCCUGGAACAGCUUGCAUACUAUUUAGAUA | 0.013 ± 0.0053 | 0.00312 ± 0.0022 |
| UCCUGGUACAGCUUGCAUAGUAUUAACAAA | 0.0231 ± 0.0084 | 0.00261 ± 0.0023 |
| UCCUGGAUGAGCUUGGCAUAGUAUUUAGUUA | 0.224 ± 0.054 | 0.0123 ± 0.0039 |
| UCCUCCUACAGCUUGCAUAGAAUUUAGAUA | 0.0558 ± 0.014 | 0.00317 ± 0.0015 |
| UCCUGGAACAGCAUGCAUAGUAUUUUGUUA | 0.116 ± 0.017 | 0.00267 ± 0.0022 |
| UCCUGCUUGAGCUUGCAUAGUAUUUACAAA | 0.0564 ± 0.017 | 0.00279 ± 0.0023 |
| UCCUCCUACAGCAUGCAUAGUAUUUAGAAA | 0.211 ± 0.03 | 0.00473 ± 0.002 |
| UCCUGCUACAGCUUGCAUAGUAUGUUAGUUA | 0.164 ± 0.036 | 0.00247 ± 0.002 |
| UCCUGCUUCAGCUUGCAUAGUAUUUACAAA | 0.212 ± 0.047 | 0.00462 ± 0.0025 |
| UCCUGCUACAGCUUGCAUAGUAUUUAGAUA | 0.15 ± 0.029 | 0.00539 ± 0.0023 |
